Rows were chosen to be rich in hits. Some 1.5% of all compounds tested hit in one or more screens of this group.
DUSP3 inh = DUSP3 (human) phosphatase inhibition; AID 1654; recombinant VHR phosphatase, pNPP absorbance; 0.52% of 290,000 active; P51452; inhibition, % at 13.3 µM; in the data active = inhibition above about 50%
3CLpro inhibitor = SARS-CoV 3CLpro protease inhibition | inhibition, % at 6 µM | AID 1706 | 0.14% of 290,000 active | recombinant SARS-CoV 3CLpro, quenched FRET peptide cleavage; in the data active = inhibition above about 12%
MazEF act = increases E. coli MazEF RNase cleavage of RNA | P0AE70 | FAM/BHQ RNA-DNA oligo cleavage fluorescence, 5 h | activation, % at 20 µM | 0.32% of 350,000 active; in the data active = activation above about 50%
PrP UTR inh = inhibition of PrP 5' UTR reporter expression; inhibition, % (no concentration beside the values); AID 488862; cell-based PrP 5' UTR mRNA reporter, plate reader; 0.35% of 340,000 active; in the data active = inhibition above about 52%; note: 0 = median of the neutral control wells
Mtb hypoxia inh = inhibitors of hypoxia-regulated fluorescent reporter in Mycobacterium tuberculosis. M. tuberculosis hypoxia-regulated fluorescent reporter, fluorescence. 0.1% of 300,000 active. fluorescence inhibition, % (no concentration beside the values). AID 1159583; in the data active = fluorescence inhibition mostly above about 23%, no sharp cut-off; inactive = mostly below about 17%
PrPC surface inh = inhibitors of human cell surface prion protein PrPC | 0.43% of 370,000 active | P04156 | TR-FRET read-out | AID 720596 | inhibition, % at 13.8 µM; in the data active = inhibition above about 24%; note: 0% = median of the test wells and 100% = reference compound wells
PrPC confirm = confirmation of inhibitors of cell surface human prion protein | shares compounds with PrPC surface inh | cell surface PrPC level, TR-FRET | inhibition, % at 13.8 µM | 65% of 1,500 active | AID 743200; in the data active = inhibition above about 25%
LD9 tox = counter-screen for PrPc inhibitors: cytotoxicity in LD9 cells; shares compounds with PrPC surface inh; luminescence viability; inhibition, % at 13.8 µM; 29% of 1,500 active; AID 743201; in the data active = inhibition above about 9.5%
* marks the source's active call; other numbers are inactive results; nt = not tested or not shown; ! = not confirmed by another sample.

SMILES	DUSP3 inh	3CLpro inhibitor	MazEF act	PrP UTR inh	Mtb hypoxia inh	PrPC surface inh	PrPC confirm	LD9 tox
COCC(=O)NCc1ccc2c(c1)cc(C)n2C	-11	-5	-22	-1	-3	-9	nt	nt
Cc1cc(O)ccc1N/C=C1\CCCC1=O	-4	1	-4	-18	4	0	nt	nt
COc1ccc(C(=O)NN=C(C)CC(=O)Nc2ccc(Cl)cn2)cc1	nt	nt	nt	nt	-9	nt	nt	nt
O=C(CCn1cnc2ccccc2c1=O)Nc1cccc(Cl)c1	-4	-4	3	-9	3	-1	nt	nt
CS(=O)(=O)c1ccc(-n2nnc3ccccc32)c([N+](=O)[O-])c1	34	-2	-20	-4	-13	-29	nt	nt
Cc1ccccc1CN1C(=O)CN(S(C)(=O)=O)CC1(C)C(=O)NCc1ccccc1 (stereo unspecified)	nt	nt	nt	nt	nt	25*	0	-5
C=CCn1cc(/C=N/Nc2nc3ccccc3[nH]2)c2ccccc21	-6	-2	10	-55	nt	27*	24	14*
Cc1ccc(S(=O)(=O)N(CC(=O)N/N=C/c2cccc(C)c2)c2cccc3cccnc23)cc1	-3	1	6	-13	nt	2	nt	nt
O=C(Nc1nccs1)c1ccc(COc2ccccc2Br)o1	-8	-4	5	-20	13	26*	22	5
CCCCC(=O)NC(c1ccccc1OC)c1ccc2cccnc2c1O (stereo unspecified)	24	-2	1	33	9	40*	31*	27*
O=C(CCSc1ccc(Cl)cc1)N1CCN(c2ccc(O)cc2)CC1	13	4	3	-14	nt	38*	28*	1
CC1=C(C(=O)Nc2ccccc2)C(c2ccc(C)o2)n2c(sc(=Cc3ccccc3)c2=O)=N1 (stereo unspecified)	nt	nt	nt	nt	-7	nt	nt	nt
O=C(Nc1ccc(S(=O)(=O)C(F)F)cc1)c1cccc(S(=O)(=O)N2CCOCC2)c1	-2	0	7	-17	nt	29*	16	16*
OC(COc1ccc2ccccc2c1Br)Cn1cnc(-c2ccccc2)c1 (stereo unspecified)	10	6	-8	-10	nt	65*	84*	1
CCSc1nnc2ccc(-c3ccc(C)cc3)nn12	14	-2	8	-14	6	42*	-12	-8
Cc1cc(C)nc(NC(=O)c2ccc(COc3ccccc3Cl)cc2)c1	20	4	-10	-25	7	27*	24	-2
C/C(=N\Nc1nc2ccccc2[nH]1)c1ccccn1	13	0	nt	26	nt	26*	48*	69*
Cc1[nH]n(-c2ccccc2)c(=O)c1C=NNC(=O)c1cccc([N+](=O)[O-])c1	nt	nt	nt	nt	14	nt	nt	nt
Cc1ccc(S(=O)(=O)c2cccc(S(=O)(=O)N3CCCC3)c2)cc1S(=O)(=O)N1CCCC1	8	2	5	3	8	34*	30*	9
Cc1cc(C)nc(NN=CC2=C(N3CCOCC3)/C(=C\c3ccc(Cl)cc3)CC2)n1	nt	nt	nt	nt	1	nt	nt	nt
O=C(Nc1ccn(Cc2ccccc2F)n1)c1ccc(COc2ccccc2Cl)cc1	33	7	-7	20	-1	42*	31*	1
CCN1CC2C3C(=O)N(Cc4ccccc4)C(=O)C3[C@](Cc3ccccc3)(C1=O)N2C(=O)c1ccc(C)cc1 (stereo partly specified)	nt	nt	nt	nt	18	nt	nt	nt
NC(=O)c1ccc2c(=O)n3c(-c4cc(Cl)c(N)c(Cl)c4)csc3nc2c1	11	nt	-8	-20	-3	32*	1	3
Cc1ccc([N+](=O)[O-])cc1-c1ccc(/C=N\n2nnnc2N)o1	0	-1	7	3	nt	-1	nt	nt
Cc1cc(-c2n[nH]c(=S)n2N=Cc2ccc(Br)s2)n[nH]1	nt	nt	nt	nt	16	nt	nt	nt
SMILES	DUSP3 inh	3CLpro inhibitor	MazEF act	PrP UTR inh	Mtb hypoxia inh	PrPC surface inh	PrPC confirm	LD9 tox
Cc1cc(=O)[nH]c(NN=Cc2c(C)nn(-c3ccc(F)cc3)c2Cl)n1	nt	nt	nt	nt	16	nt	nt	nt
c1ccc(Cn2nnnc2C(c2cccs2)N2CCCCCC2)cc1 (stereo unspecified)	27	0	3	-27	4	28*	22	1
COC(=O)c1ccc(C=NNC(=O)c2cccc(F)c2)cc1	nt	nt	nt	nt	3	nt	nt	nt
CCN(CC)C(=O)Cn1nc(-c2ccncc2)nc1SCC(=O)Nc1ccc(OC)cc1	29	5	-19	-3	4	6	nt	nt
O=C(NCCc1ccccn1)c1ccc(OC2CCN(CCc3ccccc3)CC2)cc1	13	1	6	-64	3	45*	-1	7
Cc1ccc(S(=O)(=O)N2CCCCC2)cc1NC(=O)Cn1cnnn1	9	-1	5	-16	-1	-7	nt	nt
CCc1cc(=O)oc2cc(OC(C)=O)cc(OC(C)=O)c12	11	1	-3	-4	7	47*	46*	-6
O=C(Nc1ccc2c(c1)OCO2)c1cc(C2CCCN(C(=O)CCc3ccccc3)C2)on1 (stereo unspecified)	nt	nt	nt	nt	nt	38*	25*	-1
N#CCc1c(C#N)c(N)nc(N2CCN(S(=O)(=O)c3ccccc3F)CC2)c1C#N	21	0	0	-9	13	31*	11	16*
Cc1cc(-c2ccc3ccccc3c2)n2ncnc2n1	31	1	4	-5	2	-5	nt	nt
COc1ccc(NC(=O)CN(C)C(=O)CNC(=O)c2sc3ccccc3c2Cl)cc1	nt	nt	-1	nt	8	-5	nt	nt
O=c1[nH]cnc2c1ncn2[C@@H]1O[C@H](COS(=O)(=O)O)[C@@H](O)[C@H]1O	nt	nt	-20	0	nt	2	nt	nt
c1ccc(-c2cccc(CNc3nc(-c4ccccn4)nnc3-c3ccccc3)c2)cc1	nt	nt	nt	nt	nt	33*	36*	25*
COc1cnc(-c2ccccn2)nc1N(C)C	2	-2	11	-42	24	26*	27*	1
Fc1cccc(Cc2c(-c3ccco3)nc3ccc(Br)cn23)c1	nt	nt	nt	nt	nt	51*	70*	0
N#Cc1ccc(-c2nc3ccc(Br)cn3c2Cc2cccc(F)c2)cc1	nt	nt	nt	nt	nt	29*	88*	1
CC(C)NC(=S)NN=Cc1ccc2c(c1)OCCO2	nt	nt	nt	nt	3	nt	nt	nt
CC1=CC=CC2=NC(=O)CC(C)(C(=O)N(CC(=O)NC3CCCC3)Cc3ccc(Cl)cc3)N12 (stereo unspecified)	35	-9	-27	-22	-9	-3	nt	nt
COc1ccc(NCC(=O)Nc2cc(S(=O)(=O)N3CCOCC3)ccc2N2CCOCC2)c(OC)c1	-3	1	0	-26	3	25*	0	0
CC(C)NC(=O)N(C)CC1Oc2ccc(NC(=O)C3CC3)cc2C(=O)N(C(C)CO)CC1C (stereo unspecified)	nt	nt	nt	nt	1	nt	nt	nt
Cc1cccc(OCCCC(=O)Nc2nc3ccccc3[nH]2)c1	22	-6	9	-31	-13	29*	25*	-8
COc1ccc(CN(Cc2nc3ccccc3c(=O)[nH]2)C(=O)NC2CCCCC2)cc1	-4	-4	-7	-14	nt	25*	-1	-2

Screening data as filed in PubChem BioAssay.
